Here are results for three molecules from PubChem BioAssay AID1159580 (chemical genetic matrix, 2015).

Each structure is given as a SMILES string. Screen size: about 5,500 compounds; about 2,000 (36%) were called active. About 18% were inconclusive and are not listed. The list shows a part of the results. A number with no mark means an inactive call. Rule as the data show it: active = normalized growth mostly below about 0.91 (no sharp cut-off); inconclusive = no clear call, values can overlap the other calls; inactive = mostly above about 0.92.

A short description of the experiment: chemical genetic growth profiling, strain panel (AID 1159580).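 Also: tested at 20 µM; growth read once vehicle control cultures reached saturation at 30 °C; 1 = growth at the plate median or of vehicle wells.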 Conditions: S. cerevisiae deletion strains, growth OD.
Setting [1] is: locus YAL040C, strain CLN3, stronger effect = lower value.
Where [2] appears, read: locus YCL061C, strain MRC1 (second series), stronger effect = lower value.
Setting [3] is: locus YDR363W, strain ESC2, stronger effect = lower value.
Setting [4] is: locus YER002W, strain NOP16, stronger effect = lower value.
Where [5] appears, read: locus YGR229C, strain SMI1, stronger effect = lower value.
[6] abbreviates: locus YJR075W, strain HOC1, stronger effect = lower value.
Where [7] appears, read: locus YMR307W, strain GAS1, stronger effect = lower value.
[8] abbreviates: locus YNL153C, strain GIM3, stronger effect = lower value.
Where [9] appears, read: locus YNL175C, strain NOP13, stronger effect = lower value.
Where [10] appears, read: locus YNL197C, strain WHI3, stronger effect = lower value.
Setting [11] is: locus YNL224C, strain SQS1, stronger effect = lower value.
The mark [12] stands for this setting: locus YNL322C, strain KRE1, stronger effect = lower value.
Where [13] appears, read: locus YOR083W, strain WHI5 (second series), stronger effect = lower value.
[14] abbreviates: locus YPL055C, strain LGE1, stronger effect = lower value.
Where [15] appears, read: locus YNL128W, strain TEP1, stronger effect = lower value.

For the molecule `CN1CCN(CC/C=C2/c3ccccc3Sc3ccc(S(=O)(=O)N(C)C)cc32)CC1`, the normalized growth by setting is: under setting [1], 0.997; under setting [2], 1; under setting [3], 0.983; under setting [4], 1.03; under setting [5], 0.99; under setting [6], 0.993. Also, the normalized growth is, setting by setting: under setting [7], 0.999; under setting [8], 1.02; under setting [9], 1.03; under setting [10], 1.02; under setting [11], 1.04; under setting [12], 0.967. Besides, the normalized growth by setting is: under setting [13], 1.05; under setting [14], 0.989.
As to `CN(C)S(=O)(=O)c1ccc2c(c1)/C(=C/c1cc3c([nH]1)CCCC3)C(=O)N2`, the normalized growth is, setting by setting: under setting [1], 1.07; under setting [2], 0.995; under setting [3], 0.983; under setting [4], 0.983; under setting [5], 0.972; under setting [6], 1.01. Also, the normalized growth was 0.996 under setting [7]; 0.982 under setting [15]; 0.977 under setting [8]; 0.976 under setting [9]; 0.995 under setting [10]; 0.983 under setting [11]. Besides, the normalized growth was 0.983 under setting [12], 1 under setting [13] and 0.985 under setting [14].
Regarding `OCCN1CCN(CC/C=C2/c3ccccc3Sc3ccc(C(F)(F)F)cc32)CC1`, the normalized growth by setting is: under setting [1], 1.04; under setting [2], 0.973; under setting [3], 0.923; under setting [4], 1.01; (locus YGR078C, strain PAC10, stronger effect = lower value) 0.975; under setting [6], 0.942. The normalized growth by setting is: under setting [15], 1.02; under setting [9], 1.07; under setting [10], 1.02; under setting [11], 1.05; under setting [12], 0.974; under setting [13], 0.887. Further, the normalized growth under setting [14] is 0.87 (active).
